# Cardiac RTF inh: cardiac RTF calcium desensitization; IANBD-labeled cardiac RTF, Ca2+ fluorescence; hit rate 0.12% among 340,000; inhibition, % at 7.15 µM; P19429+P45379;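 active = inhibition above the mean inhibition of all tested compounds plus 3 SD, cut at about 17% in these data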;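 note: assay run at fixed EC70 calcium of 1.6 mM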
# TPT1 inhibitor: inhibitors of Candida albicans tRNA 2'-phosphotransferase TPT1; recombinant caTPT1, FP RNA substrate dephosphorylation; inhibition, % at 5 µM; hit rate 0.81% among 300,000; AID 1962;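 active = inhibition above the mean of all tested compounds plus 3 SD, set per screening campaign, cut at about 24% in these data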;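 note: plate controls were DMSO alone for no effect and ferristatin control at 100 nM for full effect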
# RTF Ca sens act: cardiac RTF calcium sensitization; IANBD-labeled TnC RTF fluorescence at EC20 calcium; 0% EC20 calcium, 100% full calcium; activation, % at 7.2 µM; hit rate 0.24% among 340,000; P19429+P45379;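 active = activation above the mean over all tested compounds plus 3 SD, cut at about 30% in these data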;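 note: rise in fluorescence read as greater calcium sensitivity of cardiac thin filaments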
# CRFBP-R2 agonist: CRF-BP/CRF-R2 complex agonism. HEK293 CRF-R2/CRF-BP, calcium dye fluorescence (FLIPR); percent of saturating CRF peptide response. activation, % at 13.2 µM. hit rate 0.46% among 350,000. AID 588473;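 active = activation of at least 50%, plus an integration ratio under a set limit after plate pattern correction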;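 note: plate controls were neutral control wells without compound for no effect and CRF at EC100 for full effect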
# IDE cell activ: activators of human insulin-degrading enzyme in cells; HEK cells, FAbeta-B cleavage, fluorescence polarization; 0% vehicle, 100% cell-free pure enzyme wells; activation, % at 5.96 µM; hit rate 0.073% among 340,000;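 active = activation above the mean of all tested compounds plus 3 SD, set per screening campaign, cut at about 17% in these data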
# IDE cell inh: inhibits human insulin-degrading enzyme in HEK cells; FAbetaB cleavage, fluorescence polarization; inhibition, % at 5.59 µM; hit rate 0.41% among 320,000; AID 434962;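 active = percent inhibition above the average of all tested compounds plus 3 SD, set per screening campaign, cut at about 16% in these data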;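 note: IDE supplied by intact live HEK cells; FP after avidin binding of uncleaved biotin substrate so inhibition keeps polarization high; 0% = DMSO wells and 100% = 60 µM reference IDE inhibitor Ii1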
# IDE cell inh cf: cellular human IDE inhibition, confirmation; HEK cells, FAbetaB cleavage, fluorescence polarization; shares compounds with IDE cell inh; hit rate 51% among 1,200; inhibition, % at 5.59 µM;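 active = mean inhibition across triplicate wells above the cutoff set by the earlier primary insulin-degrading enzyme screen, cut at about 16% in these data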;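 note: 0% = DMSO wells and 100% = 60 µM reference IDE inhibitor Ii1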
# HEK293 tox: HEK cell cytotoxicity, counter-screen for IDE inhibitors | shares compounds with IDE cell inh | HEK293 cytotoxicity, ATP luminescence | inhibition, % at 5.59 µM | hit rate 28% among 1,200 | AID 449730; in the data active = inhibition above about 22%;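 note: 0% = vehicle wells and 100% = reference cytotoxic drug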
# Numbers without * were called inactive; i = inactive; . = not tested or not shown; + = active, no number. Sampled rows, rich in hits. Any-hit rate of the full collection: about 1.5%.
SMILES,Cardiac RTF inh,TPT1 inhibitor,RTF Ca sens act,CRFBP-R2 agonist,IDE cell activ,IDE cell inh,IDE cell inh cf,HEK293 tox
CC(C)(C)NC(=O)NC(=O)CN1CCN(c2cccc(Cl)c2)CC1,-12,-1,0,2,-29,41*,22*,13
CCNc1c2c3c(cccc3n(C)c1=O)C(=O)c1ccccc1-2,.,-52,.,179*,.,62*,26*,17
CCc1ccc(C(=O)N/N=C/c2ccc(Cl)cc2Cl)nc1,.,1,.,.,.,18*,10,8
CCOc1ccccc1NC(=O)C(=O)N/N=C/c1cc(Br)ccc1O,-7,2,-6,12,10,1,.,.
O=C(Cn1[nH]c(=O)c2ccccc2c1=O)N1CCN(S(=O)(=O)c2ccc(Cl)cc2)CC1,12,.,-4,1,-2,5,.,.
COc1cccc(-c2nn(C)c3sc(C(=O)Nc4ccc5c(c4)OCCO5)cc23)c1,-1,0,-3,1,-15,25*,9,20
CC1=CC(C)(C)Nc2ccc(OC(=O)C(C)N3C(=O)c4ccccc4C3=O)cc21 (stereo not given),1,-4,0,-1,-9,26*,24*,76*
CC1=CC(C)(C)Nc2ccc(OC(=O)c3cccnc3)cc21,2,0,-3,0,2,22*,33*,103*
O=C(NCCCO)Nc1ccc2nc(-c3ccco3)c(-c3ccco3)nc2c1,.,-25,.,.,.,0,.,.
CC1=CC(C)(C)Nc2ccc(OC(=O)c3ccco3)cc21,5,-2,-3,0,-5,50*,42*,120*
CCCn1c(Nc2nc3ccccc3n2C)nc2ccccc21,4,1,-8,-1,-29,32*,24*,8
CSc1ccccc1OCc1cc(C(=O)NCCc2nc(C)cc(C)n2)no1,-12,.,-3,-1,1,.,.,.
CCCCOc1ncnc2c1[nH]c1ccc(OC)cc12,.,0,.,-1,.,21*,3,38*
CCN1CCc2c(sc(NC(=S)NC(=O)c3ccccc3)c2C#N)C1,-18,28*,8,29,-7,26*,4,16
CSC(=Nc1ccccc1)N=C(SCc1ccccc1)N(C)C,-1,.,-3,26,1,.,.,.
CCCCCN(C(=O)CCC(=O)OCC(=O)c1ccc(CCC)cc1)c1c(N)n(CCCC)c(=O)[nH]c1=O,-6,-6,-23,1,-19,24*,21*,8
COc1ccc(Nc2nc(-c3sc(C)nc3C)cs2)c(OC)c1,10,-2,0,0,-8,21*,5,62*
CCN1CCc2c(sc(NC(=O)Nc3ccc(Cl)c(Cl)c3)c2C(N)=O)C1,i,13,152*,239*,-124,110*,58*,20
O=c1[nH]c(Nc2ccccc2)cc2ccccc12,-7,21,-4,63*,-17,19*,0,12
O=C(c1cccc(Cl)c1)C1CCCN(S(=O)(=O)c2ccccc2)C1 (stereo not given),-9,-1,-3,0,3,6,.,.
Cc1c(C(=O)/C=C/c2ccccc2F)c2cc(O)ccc2n1C,.,.,.,0,.,.,.,.
CN1CCN(C(=O)CCN2C(=O)/C(=C/c3cccc(Br)c3)SC2=S)CC1,0,-3,-3,-1,0,19*,2,56*
COc1ccc2[nH]c3c(=O)n(/N=C/c4ccc(OC)c(CN5CCCC5)c4)c(C)nc3c2c1,6,3,5,-2,-9,17*,5,13
CCOc1ccc2[nH]c3c(NCCc4ccc(OC)c(OC)c4)ncnc3c2c1,-10,1,14,0,-25,17*,9,41*
Cn1c(=O)c(/C=C/c2ccc(F)cc2)nc2ccccc21,-5,.,-1,4,4,.,.,.
SMILES,Cardiac RTF inh,TPT1 inhibitor,RTF Ca sens act,CRFBP-R2 agonist,IDE cell activ,IDE cell inh,IDE cell inh cf,HEK293 tox
Cc1cc(C)cc(C(=O)Nc2ccc(NC(=O)c3cccs3)cc2)c1,-6,1,1,-1,-25,19*,11,15
CC1(c2ccc(OC(F)F)cc2)NC(=O)N(CC(=O)Nc2ccc(F)cc2)C1=O (stereo not given),-5,1,21,36,2,2,.,.
COc1cc(-c2noc(CCCC(=O)Nc3cccnc3)n2)cc(OC)c1OC,-4,-3,5,-5,5,16*,0,6
Cc1ccc(/C=C2\SC(N3CCCC3)=NC2=O)cc1,.,-1,.,.,.,-2,.,.
CCCCOCCCNc1ncnc2c1[nH]c1ccccc12,-2,0,-2,12,-21,25*,4,73*
Cc1cc(Cl)ccc1OC(C)C(=O)Nc1cccc(S(=O)(=O)N2CCOCC2)c1 (stereo not given),.,.,.,0,.,.,.,.
COc1ccccc1CNS(=O)(=O)c1c(C(=O)N2CCCCC2)c(C)n(C)c1C,-6,2,-7,0,2,0,.,.
NC(=O)c1sc2nc(-c3ccccc3)ccc2c1N,-3,4,0,1,4,2,.,.
O=C(O)c1ccccc1NS(=O)(=O)c1cccc(-n2sc3ccccc3c2=O)c1,7,5,-3,1,-20,90*,73*,1
CCCCN(C(=O)CSCC(=O)Nc1ccc(C)cc1)c1c(N)n(Cc2ccccc2)c(=O)[nH]c1=O,-11,2,-12,2,4,-10,.,.
c1ccc2c(c1)Sc1cnccc1N2CC1CO1 (stereo not given),.,.,.,12,.,.,.,.
Cc1ccc(S(=O)(=O)Nc2ccc3oc(=O)sc3c2)c(C)c1,-5,-4,1,2,-3,18*,7,4
COc1ccc(Cl)cc1NC(=O)COC(=O)CCNS(=O)(=O)c1cccs1,-8,.,7,0,-3,.,.,.
Cc1ccc(C(C(=O)NCC2CCCO2)N(Cc2ccccc2)C(=O)c2ccc(-c3ccccc3)[nH]2)o1 (stereo not given),-6,-3,4,-1,-13,21*,7,13
CCOC(=O)c1c(C)n(-c2ccc(C)cc2)c2ccc(OCC(O)CNCCCO)cc12 (stereo not given),2,-1,-5,1,-15,17*,10,16
COc1ccc(-n2c(C)cc(/C=C3\C(=O)NN(c4ccccc4)C3=O)c2C)cc1,3,-2,2,1,3,0,.,.
CCOc1cc(/C=C2/SC(=S)NC2=O)ccc1OC(=O)c1ccco1,0,5,2,-3,-16,15,.,.
